Only some compounds are listed: those with a hit (about 4.2% of all), similar ones and a draw of the others.
Mtb bLac sens: beta-lactam sensitization of Mtb H37Rv; M. tuberculosis H37Rv growth with meropenem, percent inhibition; inhibition, % at 25 µM; 0.27% of 330,000 active; call rule not given here;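 note: growth measured after seven days incubation then overnight dye step; 0% = bacteria only wells and 100% = bacteria with antibiotic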
CCHFV vOTU inh: CCHFV vOTU protease inhibition; Pep-AMC fluorescence; 0.55% of 370,000 active; inhibition, % at 11.5 µM; note: 0% = vehicle wells with enzyme and 100% = no enzyme wells
RecA intein inh: blocks M. tuberculosis RecA intein splicing | P9WHJ3 | cell-free RecA intein splicing, fluorescence | inhibition, % (concentration not given with the values) | 0.75% of 290,000 active | AID 2221; in the data active = inhibition above about 30%; inconclusive = no clear call, values can overlap the other calls;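 note: 0% = vehicle wells and 100% = reference inhibitor control wells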
FBA Mtb inh: inhibitors of M. tuberculosis fructose-bisphosphate aldolase; P9WQA3; purified M. tuberculosis FBA, fluorescence read-out; inhibition, % at 1 µM; 2.3% of 360,000 active; in the data active = inhibition above about 27%;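 note: 0% = vehicle and 100% = reference inhibitor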
Target sequence (P9WQA3 whole entry, looked up): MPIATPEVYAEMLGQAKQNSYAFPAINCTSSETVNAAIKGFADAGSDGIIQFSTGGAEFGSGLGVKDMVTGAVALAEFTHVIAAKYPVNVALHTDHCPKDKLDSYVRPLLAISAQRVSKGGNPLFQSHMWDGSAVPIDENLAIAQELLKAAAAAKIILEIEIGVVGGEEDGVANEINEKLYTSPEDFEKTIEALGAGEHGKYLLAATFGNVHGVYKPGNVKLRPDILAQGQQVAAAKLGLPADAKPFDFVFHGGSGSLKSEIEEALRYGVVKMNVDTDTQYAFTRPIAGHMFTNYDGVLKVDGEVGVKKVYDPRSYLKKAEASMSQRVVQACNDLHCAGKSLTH
GDH-TPI counter: inhibits GDH-TPI coupling enzymes, artifact for Mtb FBA screen; GDH-TPI coupled enzyme counterscreen, NADH absorbance; inhibition, % at 4.8 µM; 1.2% of 360,000 active; AID 588335;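 note: 0% = DMSO wells and 100% = wells lacking the enzyme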
Active calls of the source: *; u = inconclusive; x = no result given; + = active, no number. Cut-off read from the data, not from the text of the source, unless noted: active = inhibition above about 30%; inactive = the rest.

SMILES	Mtb bLac sens	CCHFV vOTU inh	RecA intein inh	FBA Mtb inh	GDH-TPI counter
COc1ccc(-c2cc(C(F)(F)F)c(C#N)c(=O)[nH]2)cc1	-1	-230	-151	+	25
COc1ccc2cc3cc(C(=O)NCc4ccccn4)oc3nc2c1	17	-252	-6	+	27
NC(=S)N/N=C/c1ccc(-c2ccc(SC(F)F)cc2)o1	94	3	2	9	45*
O=C(Nc1ccccc1)Nc1c(-c2ccccc2)nc2ncccn12	x	-18	x	x	x
COc1ccc(C(=O)C2(C(=O)Nc3cc(C)cc(C)c3)CC(c3ccccn3)=NO2)cc1 (configuration not stated)	x	4	x	x	x
CCn1c(=N)c(C(=O)NC)cc2c(=O)n3cccc(C)c3nc21	x	-248	-485	+	11
COc1cccc(C(=O)NCC(=O)N2CCC3(CC2)NCCc2[nH]cnc23)c1OC	-2	9	1	7	51*
CCCCNC(=O)C[C@H]1C[C@@]2(C(=O)OCC)CCCC3=C2N(CCC3)C1=O	x	6	x	x	x
Cn1c(=O)c2[nH]c(-c3ccc(S(=O)(=O)O)cc3)nc2n(C)c1=O	100	-254	-1	x	42*
COc1ccc(-c2cc(C(=O)NCCCN3CCCC3=O)c3ccccc3n2)cc1	-4	-63	-4	69*	16
Cc1cc(NC(=O)COc2ccc3c(C)c(C)c(=O)oc3c2)no1	x	-7	x	26	3
CNC(=O)C1CCN(S(=O)(=O)c2c(C)noc2/C=C/c2cccc(OC)c2)CC1	u	5	0	14	32*
CCc1ccccc1NC(=O)N1CCc2ccccc2C1	-4	-8	2	-1	-5
COc1ccccc1Nc1nc(NCCCN(C)C)nc(N)c1[N+](=O)[O-]	1	16	-2	0	38*
COc1c(Cl)cc(Cl)cc1CNCCNCC(C)O (configuration not stated)	8	-15	3	-3	-2
Cc1c(C(c2cccc([N+](=O)[O-])c2O)c2c(C)n(C)n(-c3ccccc3)c2=O)c(=O)n(-c2ccccc2)n1C	u	-2	-4	-6	12
CCOC(=O)[C@@]12CCCC3=C1N(CCC3)C(=O)[C@H]2CC(=O)N1CCN(C(=O)C2CC2)CC1	x	-12	x	x	x
CN(CCCOC(=O)c1cccs1)C1CN(Cc2cn(Cc3ccccc3Cl)nn2)S(=O)(=O)C1 (configuration not stated)	x	-9	x	x	x
Cc1cc(O)c(C)c(O)c1/C=N/NC(=O)c1cccnc1	8	9	-1	-2	31*
C/C(CC(=O)Nc1cc(C)ccn1)=N\NC(=O)c1ccc(C)cc1	9	-4	62*	8	0
COc1ccc2c(c1)C(c1ccc([N+](=O)[O-])cc1)=NNC(c1ccco1)=N2	9	11	2	-1	33*
O=C(CCN1C(=O)S/C(=C/c2ccc(F)cc2)C1=O)Nc1ccc(O)c(C(=O)O)c1	7	10	7	3	32*
CC(=O)C(C)Oc1ccc2c3c(c(=O)oc2c1)CCCCC3 (configuration not stated)	1	-106	-1	176*	12
CC1CC(=O)NN=C1c1cccs1 (configuration not stated)	-7	-10	5	-2	9
CC1(C)CC(=O)C=C(Nc2ccccc2NC(=O)c2cc(F)cc(F)c2)C1	x	6	x	x	x
SMILES	Mtb bLac sens	CCHFV vOTU inh	RecA intein inh	FBA Mtb inh	GDH-TPI counter
NC(=O)c1cc(Cc2ccccc2)sc1NC(=O)c1ccco1	52	0	x	3	39*
CC(C)CNS(=O)(=O)/C=C/c1cc2c(cc1CNC(=O)OC(C)(C)C)OCO2	x	10	x	x	x
COc1ccccc1C1c2[nH]c3ccccc3c2CCN1Cc1ccc(NC(C)=O)s1 (configuration not stated)	-7	-5	3	8	32*
CCOc1cc(/C=N/NC(=O)c2cc(C)n(-c3ccc(F)cc3)c2C)ccc1O	65	11	3	1	30
COc1cc(C2CC(c3cccnc3)=NN2c2ccc(F)cc2)cc(OC)c1OC (configuration not stated)	2	-6	-34	+	10
Cc1cc(N/N=C/c2ccco2)c2ccccc2n1	5	2	-1	9	-2
COCCn1c(-c2ccco2)nc2nc3ccccc3nc21	-5	-241	-54	+	37*
O=C(Nc1ccc2c(c1)OCO2)c1cnc2n(c1=O)CCS2	-9	24	4	0	19
C/C(=C/c1[nH]c(N)[n+](CC2CC2)c1Cc1ccccc1)Cn1[nH]c(=O)n(-c2ccccc2)c1=O	x	7	x	x	x
CCC(=O)Oc1ccc2c(C)c(Cl)c(=O)oc2c1	-1	-265	-194	+	4
CCc1ccc(N=C2NC(=O)/C(=C/c3cc(Br)c(OCC(=O)O)c(OC)c3)S2)cc1	-6	12	24	2	34*
CC(C)CCOC(=O)c1c(N)n(CC2CCCO2)c2nc3ccccc3nc12 (configuration not stated)	9	-140	-210	149*	21
CC(=O)c1c(C)[nH]c(C(=O)COC(=O)c2nccnc2N)c1C	3	-80	x	157*	10
Cc1cccc(C2=NN(c3ccccc3)[C@H](CO)[C@H]2c2ccccc2)c1	x	x	x	59*	-9
N#Cc1nc(-c2cccs2)oc1NCc1ccco1	3	-203	1	+	20
N#CC(C#N)=C1CCCc2sccc21	x	9	x	10	33*
CCCCC(=O)Nc1cccc(-c2cn3ccccc3n2)c1	0	0	0	33*	4
Cc1onc(-c2c(F)cccc2Cl)c1C(=O)NC1CC1	-7	-15	-2	3	14
Cc1cc(-c2ccccc2)cc(-c2ccccc2)[n+]1CCc1ccccc1	-16	3	2	9	4
COC(=O)CSC1=C(C#N)C(=O)NC(c2ccccc2)S1 (configuration not stated)	-2	4	1	-7	41*
COc1ccc(-n2c(SCC(N)=O)nc3sc4c(c3c2=O)CCN(C)C4)cc1	-2	6	3	35*	35*
COc1cccc(C2c3[nH]c4ccccc4c3CCN2C(=O)Cn2cncn2)c1OC (configuration not stated)	-4	-5	1	-1	-5
CCOC(=O)CC[C@@]1(C(=O)OCC)C[C@@H](CC(=O)NCCc2ccccc2OC)C(=O)N2CCCC=C21	x	5	x	x	x
O=C(c1ccccc1)N(Cc1ccccc1)c1ccccn1	-3	-4	-1	-1	-2
Cc1cccc(NC(=O)CCS(=O)(=O)c2ccccc2)c1C	x	-3	x	x	x
SMILES	Mtb bLac sens	CCHFV vOTU inh	RecA intein inh	FBA Mtb inh	GDH-TPI counter
Cc1cccc(C2NC(=O)c3ccccc3N2)c1 (configuration not stated)	x	6	x	26	6
c1ccc2sc(-c3ccc4c(c3)OCO4)nc2c1	-4	x	x	130*	18
CC(C)Oc1cccc(-c2n[nH]c(=S)n2N=Cc2ccc(OCc3ccccc3)cc2)c1	x	16	x	x	x
COc1ccc(-c2cc(C(=O)O)c3ccccc3n2)c(OC)c1	-13	-1	-1	7	12
CN1CCc2c(sc3nc(SCC(=O)N4CCOCC4)n(-c4ccc(Cl)cc4)c(=O)c23)C1	2	1	11	25	51*
CCOC(=O)N1CCN(C(=O)C[C@H]2C[C@@]3(C(=O)OC)C(=C[C@H](C(C)C)O[C@@H]3C3CC3)N(Cc3ccco3)C2=O)CC1	x	4	x	x	x
CC(C)(C)OC(=O)NCc1ccccc1/C=C/S(=O)(=O)NCc1ccccc1	x	3	x	x	x
O=C1OC(c2ccc(Cl)cc2)=N/C1=C\N1CC2CC(C1)c1cccc(=O)n1C2 (configuration not stated)	-4	9	-9	2	60*
CC(=O)N1CCCN(C(=O)Cn2cnc3ccccc3c2=O)CC1	x	-4	x	x	x
